Source: PubChem
pS6 MEF inh: mTORC1 pathway inhibition measured by phospho-rpS6 | actives 0.78% (n = 44,000) | Tsc2-/- p53-/- MEF, phospho-rpS6 immunofluorescence/PI, 24 h | Potency, µM (highest dose often 38.3 µM), for inactives: at the highest dose activity change, negative = inhibition, usual class: inhibitors;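 note: plate controls were DMSO for no effect and rapamycin for full effect; nearly all actives have a fitted effect of over 50% in size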
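Readout is phospho-S6 Alexa 488 signal normalized to PI per well, reported as % active cells with thresholds set from rapamycin (7.5 nM) and DMSO controls. Cells: Tsc2-/-, p53-/- MEFs, 24 hrs compound at 37 C; PI cell number serves as viability.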
PMP22 txn: modulates PMP22 transcription in S16 Schwann cells | S16 Pmp22-F2sN Schwann cells, FLuc/NLuc coincidence luminescence, 24 h | Potency, µM (titrated, usually from 57.5 µM), for the others: top-dose activity change, negative = inhibition, most hits filed as inhibitors | actives 2% (n = 43,000) | AID 1508649; active = clear falling dose curves in both reporters; inconclusive = both reporters move, but less clearly or upward; inactive = either reporter flat; the % is the NLuc reporter signal
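Luminescent read-out of sequential FLuc and NLuc signals from a reporter embedded in the Pmp22 3' UTR of S16 Schwann cells, taken after 24 h compound exposure at 37C; compounds reducing both signals score as inhibitors of expression.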
S16 F2sN tox: toxic to S16 Pmp22-F2sN Schwann cells | S16 Pmp22-F2sN Schwann cells (luciferase reporters placed in the Pmp22 gene) viability, CellTiter-Glo, 24 h | Potency, µM (top dose mostly 57.5 µM), for inactives: at the top dose activity change, negative = cytotoxicity, usual class: cytotoxic | actives 0.48% (n = 43,000) | AID 1508642; note: nearly all actives have a fitted effect of over 65% in size
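Seed 500-1,000 S16 Pmp22-F2sN cells per well in phenol-red-free DMEM with 10% heat-inactivated FBS; pin-add 23 nL compound; incubate 24 h at 37C; add CellTiter-Glo, wait 15 min protected from light; read luminescence.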
p53null 32C kill: kills p53 null cells at the permissive temperature | H1299-neo p53 null cells, ATP luminescence, 24 h, 32C | Potency, µM (titrated, usually from 46.1 µM), inactives show at the highest dose activity change, negative = cytotoxicity, actives largely listed as cytotoxic | actives 0.62% (n = 55,000);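 note: 0% = DMSO only and -100% = full killing by 100 µM tamoxifen; nearly all actives have a fitted effect of over 55% in size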
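AC50 values derive from Hill modelling of qHTS concentration-response data (up to 46 uM) in H1299-neo cells. Cells were treated 24 h at 32C following overnight attachment at 37C; viability was read as cellular ATP.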
p53null 39C tox: p53 null cell cytotoxicity, nonpermissive temperature; H1299 p53-null (neo) cells, 39C, ATPlite viability, 24 h; Potency, µM (top dose mostly 46.1 µM), inactives show at the top dose activity, negative = cell killing, actives largely listed as cytotoxic; actives 0.97% (n = 55,000); AID 904;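 note: 0% = DMSO only and -100% = full killing by 100 µM tamoxifen; nearly all actives have a fitted effect of over 50% in size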
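Luminescent ATP signal reported cell survival after H1299 lines (neo, p53 null; or p53 A138V) received up to 46 uM compound and 24 hr incubation at 39C.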
Starred values were filed as active, the others as inactive; ? = inconclusive; . = no result shown; [ ] = another dose, or the depositor's remark. Most compounds without a hit are left out; they make up all but 3.2% or so of the library. Unless noted, calls come from the whole dose curve; as a rule, active = well fitted curve in the direction sought with a large enough effect; inconclusive = small, poorly fitted or top-dose-only effect, or another doubt; inactive = no such curve, though single readings can be large; an effect the other way counts as inactive or inconclusive. Unless noted, % is set by controls: 0 for no effect and ±100 for the full control effect; potency is the fitted concentration of half-maximal effect.

SMILES	pS6 MEF inh	PMP22 txn	S16 F2sN tox	p53null 32C kill	p53null 39C tox
O=C(NCCc1ccccc1Cl)c1ccc2c(c1)nc1n2CCCCC1	0%	17%	-2%	3.2µM*	2.5µM*
Cc1ccc(S(=O)(=O)NCCSc2nnnn2-c2ccc(Cl)c(C(=O)O)c2)cc1	-13%	1%	2%	-3%[9.22 µM]	1%
CCN(CC)C(=O)CSc1nc(-c2ccc(C)cc2)nc2c1Cc1c(CO)cnc(C)c1O2	-1%	?	10µM*	0%	-4%
CC(C)Nc1ncnc2c1cnn2-c1ccccc1	.	.	.	11µM*	?
COc1cc(NC(=O)c2cc3ccccn3n2)cc(OC)c1OC	-3%	.	.	-16%	-4%
O=C(c1ccc2c(c1)N(Cc1cccc(Cl)c1)C(=O)c1ccccc1S2=O)N1CCN(c2cccc(C(F)(F)F)c2)CC1 (configuration not stated)	-1%	11µM*	?	11%	14%
O=S(=O)(NCCc1csc2nc(-c3ccc(F)cc3)nn12)c1ccc(Br)cc1	-16%	-40%	-14%	-5%	27%
Cc1ccc(CN2C(=O)C(O)(CC(=O)c3ccc(C)cc3)c3ccccc32)cc1 (configuration not stated)	9.3µM*	7.6µM*	?	9%	20%
Cc1ccccc1CSc1nc2cccnc2n1Cc1ccc(C(=O)NCCc2cccs2)cc1	-2%	?	?	-22%	-31%
CCOc1ccccc1NS(=O)(=O)c1ccc(-c2cnc(C3CC3)o2)cc1	?	?	-17%	-6%	?
CCc1ccc(-n2nc(CO)c(C(=O)NCC(c3ccccc3)c3ccccc3)n2)cc1	2%	-27%	1%	0%	-14%
Cc1ccc(Nc2ncnc3c2nc2n3CCCC2)c(Br)c1	-1%	-4%	-5%	?	11µM*
COc1cccc(-n2c(=O)[nH]cc(C(=O)Nc3ccc4c(c3)OCCO4)c2=O)c1	.	.	.	18%	21%
O=C(Nc1cccc(Cl)c1)c1cc(-c2ccc3c(c2)OCCO3)on1	-15%	-16%	-2%	?	?
CCc1ccc(NC(=O)c2ccc3c(O)c(S(=O)(=O)c4ccccc4)c(=O)[nH]c3c2)cc1	-7%	17%	-3%	13µM*	?
Cc1ccccc1Nc1c(-c2ccc(N3CCOCC3)cc2)nc2cccc(C)n12	1%	-25%	-11%	?	?
O=C(C1CC1)N1CCc2cc(Br)cc(S(=O)(=O)Nc3ccc(C(F)(F)F)cc3)c21	?	?	8%	?	16µM*
COc1ccccc1CN1C(=O)C(=O)c2cccc(C)c21	-2%	-71%	?	-5%	-12%
CCOC(=O)C1CCN(C(=O)c2cc3ccc4cccnc4c3[nH]2)CC1	4%	-32%	-10%	-1%	-16%
COc1ccc(-c2cn3nc(N4CCCC(C(=O)NCc5ccccc5OC)C4)sc3n2)cc1 (configuration not stated)	-1%	-8%	11%	-2%	-14%
CCOC(=O)N1CCc2c(sc3c2c(=O)n(-c2ccc(Cl)cc2)c(=O)n3CC(=O)Nc2ccccc2)C1	1%	?	13µM*	0%	5%
CC1CCCN(C(=O)CSc2c3c(nc4cc(Cl)ccc24)CCCC3)C1 (configuration not stated)	?	?	5%	3%	16µM*
COc1ccc(S(=O)(=O)c2c(Nc3ccccc3F)sc(C(=O)c3cccc(OC)c3)c2N)cc1	-27%	4µM*	?	17%	3%
CCOc1ccc2nc(N3CCN(C(=O)CS(=O)(=O)c4ccc(F)cc4)CC3)sc2c1	-8%	?	?	10µM*	?
CC(C)Oc1ccc(CNC(=O)C2CCN(c3nc4ccccc4nc3C(F)(F)F)CC2)cc1	-2%	?	7.9µM*	-2%	-5%
SMILES	pS6 MEF inh	PMP22 txn	S16 F2sN tox	p53null 32C kill	p53null 39C tox
COc1cc(C(=O)N(CCCN(C)C)c2nc3c(OC)cccc3s2)cc(OC)c1OC	18µM*	?	-1%	1%	-19%
CCS(=O)(=O)c1oc(-c2ccc(F)cc2)nc1S(=O)(=O)c1ccccc1	0.13µM*	2.5µM*	3.2µM*	?	28%
Cc1ccc(S(=O)(=O)Nc2cccc(-c3ccc(N4CCC(C)CC4)nn3)c2)s1	?	.	.	13µM*	16µM*
CC1=C(C(=O)Nc2ccc(Cl)cc2)C(c2ccccc2)n2ncc(C(=O)Nc3ccccc3)c2N1 (configuration not stated)	?	?	?	18%	25%
CCC1CCCCN1CCCNC(=O)c1ccc2c(c1)N(Cc1ccccc1)C(=O)c1ccccc1S2(=O)=O (configuration not stated)	-13%	?	-17%	2%	-22%
Cc1ccc(S(=O)(=O)C(CNC(=O)C(=O)NCCc2ccc(Cl)cc2)c2ccco2)cc1 (configuration not stated)	-1%	-57%	-29%	1%	-12%
O=C(Cn1cc(S(=O)(=O)N2CCN(c3ccccc3F)CC2)c2ccccc2c1=O)Nc1cccc(C(F)(F)F)c1	?	8%	-1%	-1%	?
COc1ccc(Cl)cc1NC(=O)CSc1nnc2[nH]c(=O)cc(-c3ccccc3)n12	-7%	?	2%	2.5µM*	10%
COc1cccc(CN2c3ccccc3-c3nc(SCC(=O)Nc4cccc(C)c4)ncc3S2(=O)=O)c1	7%	-11%	12%	13%	11%
Cc1ccc(Cl)cc1-n1nnc(-c2nsc(NC(=O)c3ccccc3Cl)n2)c1C	1%	2%	12%	38%	-5%
Cc1ccccc1CCNC(=O)c1ccc2c(c1)nc1n2CCC(C)C1 (configuration not stated)	4%	?	22%	10µM*	?
COc1cccc(N2CCN(S(=O)(=O)c3ccc(-c4cnc(C5CC5)o4)cc3)CC2)c1	0%	?	16µM*	-10%	-25%
CCC1CCCCN1CCCNC(=O)c1ccc2c(c1)N(Cc1ccc(Cl)cc1)C(=O)c1ccccc1S2(=O)=O (configuration not stated)	?	?	?	-1%	25µM*
Cc1cc(NC(=O)c2ccco2)cc(-c2nc3cc(Cl)ccc3o2)c1O	12µM*	?	-19%	?	?
Cc1ccc(NC(=O)c2ccc3c(O)c(S(=O)(=O)c4ccccc4)c(=O)[nH]c3c2)cc1Cl	-4%	-27%	-5%	-11%	-21%
Cc1cccc(Oc2ccc3c(c2)Oc2ccccc2NC3=O)c1	-15%	?	?	?	-31%
